Assay results: PubChem BioAssay (EPA / NIEHS)
Activity calls are given as the source filed them. How the source made its calls: active means hit-call score of the fitted dose curve at least 0.9, where 1 is the maximum; inactive means score below 0.9.

Read-out: Cytochrome P450 4A22 (Homo sapiens) (UniProt Q5TCH4)
Assay: LTEA_HepaRG_CYP4A22: Life Technologies and Expression Analysis (LTEA) Assay for Cytochrome P450 4A22 (CYP4A22) using HepaRG (AID 2283495)
Details: mRNA level, 48 h; actives raise or lower the signal
Procedure, shortened: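 Cryopreserved HepaRG cells, plated and cultured 48 h, then switched to serum-free induction medium and treated 48 h (duplicates, up to 100 uM, half-log steps, 0.5% DMSO). Expression change of CYP4A22 was fitted bidirectionally against vehicle.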

Row | SMILES | outcome | AC50
1 | CCCCCCCCCCCCN1CCCC1=O | inactive | 
2 | CC#C[C@]1(O)CC[C@H]2[C@@H]3CCC4=CC(=O)CCC4=C3[C@@H](c3ccc(N(C)C)cc3)C[C@@]21C |  | 24.2 µM (active)
3 | CC(C)(C)c1cccc(C(C)(C)C)c1O | inactive | 
4 | CCCCCCCCCCCCc1ccccc1S(=O)(=O)O |  | 79.6 µM (active)
5 | CCCCCCCCCCCCCCCS(=O)(=O)Oc1ccccc1 | inactive | 
6 | CCCCOCCO | inactive | 
7 | CCCCCCCCC(=O)O | inactive | 
8 | CC(=O)CC(C)(C)O | inactive | 
9 | CCC(C)(C)C1CCC(O)CC1 (configuration not stated) | inactive | 
10 | CC(C)CCCCCCOC(=O)CCCCC(=O)OCCCCCCC(C)C | inactive | 
11 | CCCCCCCC(=O)O | inactive | 
12 | COC(=O)CCCCC(=O)OC | inactive | 
13 | C#C[C@]1(O)CC[C@H]2[C@@H]3CCC4=CC(=O)CC[C@@H]4[C@H]3CC[C@@]21C | inactive | 
14 | OCCC(F)(F)C(F)(F)C(F)(F)C(F)(F)C(F)(F)C(F)(F)F | inactive | 
15 | C[C@@H]1C[C@H]2[C@@H]3CCC4=CC(=O)C=C[C@]4(C)[C@@]3(F)[C@@H](O)C[C@]2(C)[C@@]1(O)C(=O)COP(=O)(O)O | inactive | 
16 | CCOC(=O)CC(O)(CC(=O)OCC)C(=O)OCC | inactive | 

Row | SMILES | outcome | AC50
17 | NC(=O)N1C(=O)C(C(=O)c2cc(Cl)cs2)c2cc(F)c(Cl)cc21 (configuration not stated) |  | 24.1 µM (active)
18 | COCC(C)OCC(C)O (configuration not stated) | inactive | 
19 | CC[C@H](C)[C@@H](C(=O)O)n1sc2ccccc2c1=O | inactive | 
20 | Nc1cccc2c(N)cccc12 | inactive | 
21 | OC1CCCCC1 | inactive | 
22 | COc1ccc([N+](=O)[O-])cc1N | inactive | 
23 | O=c1c(-c2ccc(O)cc2)coc2cc(O)ccc12 | inactive | 
24 | CCCOc1sc(C(=O)N2CCC(c3cc(CN)ccc3F)CC2)c(C)c1Br | inactive | 
25 | CC1=C(/C=C/C(C)=C/C=C/C(C)=C/C(=O)O)C(C)(C)CCC1 |  | 10.2 µM (active)
26 | CC(C)(C)CC(C)(C)c1ccc(O)c(-n2nc3ccccc3n2)c1 |  | 50 µM (active)
27 | CC[C@H](c1ccc(O)cc1)[C@@H](CC)c1ccc(O)cc1 | inactive | 
28 | Cc1cc(CCN2CCN(c3nsc4ccccc34)CC2)cc2c1NC(=O)CC2(C)C |  | 58.6 µM (active)
29 | c1ccc2c(c1)ccc1ccccc12 | inactive | 
30 | CCCOC(=O)c1ccc(O)cc1 | inactive | 
31 | CCc1ccc(CCOc2ccc(CC3SC(=O)NC3=O)cc2)nc1 (configuration not stated) |  | 84 µM (active)

Read-out: Cytochrome P450 7A1 (Homo sapiens) (UniProt P22680)
Assay: LTEA_HepaRG_CYP7A1: Life Technologies and Expression Analysis (LTEA) Assay for Cytochrome P450 7A1 (CYP7A1) using HepaRG (AID 2283496)
Details: mRNA level, 48 h; actives raise or lower the signal
Procedure, shortened: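 HepaRG cells plated 48 h, then switched to serum-free induction medium and exposed in duplicate for 48 h to 8-point half-log series from 100 uM in 0.5% DMSO. CYP7A1 mRNA by qRT-PCR (TaqMan), normalized to ACTB/GAPDH/POLR2A; bidirectional fit versus DMSO.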

Row | SMILES | outcome | AC50
32 | CCCCCCCCCCCCN1CCCC1=O | inactive | 
33 | CC#C[C@]1(O)CC[C@H]2[C@@H]3CCC4=CC(=O)CCC4=C3[C@@H](c3ccc(N(C)C)cc3)C[C@@]21C |  | 43.6 µM (active)
34 | CC(C)(C)c1cccc(C(C)(C)C)c1O | inactive | 
35 | CCCCCCCCCCCCc1ccccc1S(=O)(=O)O |  | 93.7 µM (active)
36 | CCCCCCCCCCCCCCCS(=O)(=O)Oc1ccccc1 | inactive | 
37 | CCCCOCCO | inactive | 
38 | CCCCCCCCC(=O)O | inactive | 
39 | CC(=O)CC(C)(C)O | inactive | 
40 | CCC(C)(C)C1CCC(O)CC1 (configuration not stated) | inactive | 
41 | CC(C)CCCCCCOC(=O)CCCCC(=O)OCCCCCCC(C)C | inactive | 
42 | CCCCCCCC(=O)O | inactive | 
43 | COC(=O)CCCCC(=O)OC | inactive | 
44 | C#C[C@]1(O)CC[C@H]2[C@@H]3CCC4=CC(=O)CC[C@@H]4[C@H]3CC[C@@]21C |  | 0.299 µM (active)
45 | OCCC(F)(F)C(F)(F)C(F)(F)C(F)(F)C(F)(F)C(F)(F)F | inactive | 
46 | C[C@@H]1C[C@H]2[C@@H]3CCC4=CC(=O)C=C[C@]4(C)[C@@]3(F)[C@@H](O)C[C@]2(C)[C@@]1(O)C(=O)COP(=O)(O)O | inactive | 
47 | CCOC(=O)CC(O)(CC(=O)OCC)C(=O)OCC | inactive | 

Row | SMILES | outcome | AC50
48 | NC(=O)N1C(=O)C(C(=O)c2cc(Cl)cs2)c2cc(F)c(Cl)cc21 (configuration not stated) |  | 16.6 µM (active)
49 | COCC(C)OCC(C)O (configuration not stated) | inactive | 
50 | CC[C@H](C)[C@@H](C(=O)O)n1sc2ccccc2c1=O | inactive | 
51 | Nc1cccc2c(N)cccc12 |  | 10.1 µM (active)
52 | OC1CCCCC1 | inactive | 
53 | COc1ccc([N+](=O)[O-])cc1N | inactive | 
54 | O=c1c(-c2ccc(O)cc2)coc2cc(O)ccc12 | inactive | 
55 | CCCOc1sc(C(=O)N2CCC(c3cc(CN)ccc3F)CC2)c(C)c1Br | inactive | 
56 | CC1=C(/C=C/C(C)=C/C=C/C(C)=C/C(=O)O)C(C)(C)CCC1 |  | 29.6 µM (active)
57 | CC(C)(C)CC(C)(C)c1ccc(O)c(-n2nc3ccccc3n2)c1 |  | 50 µM (active)
58 | CC[C@H](c1ccc(O)cc1)[C@@H](CC)c1ccc(O)cc1 |  | 78.8 µM (active)
59 | Cc1cc(CCN2CCN(c3nsc4ccccc34)CC2)cc2c1NC(=O)CC2(C)C |  | 80.6 µM (active)
60 | c1ccc2c(c1)ccc1ccccc12 | inactive | 
61 | CCCOC(=O)c1ccc(O)cc1 | inactive | 
62 | CCc1ccc(CCOc2ccc(CC3SC(=O)NC3=O)cc2)nc1 (configuration not stated) |  | 68.5 µM (active)
